Compound activity: PubChem, several laboratories
VHR inh abs = DUSP3 (human) phosphatase inhibition; recombinant VHR phosphatase, pNPP absorbance; 290,000 tested, 0.52% active; AID 1654; inhibition, % at 13.3 µM; in the data active = inhibition above about 50%
BoNT-F LC inh = blocks Botulinum neurotoxin F light chain protease | 360,000 tested, 0.22% active | inhibition, % at 10 µM | Multiplex microsphere protease cleavage assay, flow cytometry; in the data active = inhibition above about 35%, passing the limit was not always enough; inconclusive = no clear call, values can overlap the other calls; note: plate controls were buffer without enzyme for full effect and enzyme alone for no effect
Anthrax LF prot = blocks Bacillus anthracis lethal factor protease; multiplex microsphere protease cleavage assay, LF; P15917; inhibition, % at 10 µM; 360,000 tested, 0.12% active; note: plate controls were buffer without enzyme for full effect and enzyme alone for no effect
Target sequence (P15917 whole entry, looked up): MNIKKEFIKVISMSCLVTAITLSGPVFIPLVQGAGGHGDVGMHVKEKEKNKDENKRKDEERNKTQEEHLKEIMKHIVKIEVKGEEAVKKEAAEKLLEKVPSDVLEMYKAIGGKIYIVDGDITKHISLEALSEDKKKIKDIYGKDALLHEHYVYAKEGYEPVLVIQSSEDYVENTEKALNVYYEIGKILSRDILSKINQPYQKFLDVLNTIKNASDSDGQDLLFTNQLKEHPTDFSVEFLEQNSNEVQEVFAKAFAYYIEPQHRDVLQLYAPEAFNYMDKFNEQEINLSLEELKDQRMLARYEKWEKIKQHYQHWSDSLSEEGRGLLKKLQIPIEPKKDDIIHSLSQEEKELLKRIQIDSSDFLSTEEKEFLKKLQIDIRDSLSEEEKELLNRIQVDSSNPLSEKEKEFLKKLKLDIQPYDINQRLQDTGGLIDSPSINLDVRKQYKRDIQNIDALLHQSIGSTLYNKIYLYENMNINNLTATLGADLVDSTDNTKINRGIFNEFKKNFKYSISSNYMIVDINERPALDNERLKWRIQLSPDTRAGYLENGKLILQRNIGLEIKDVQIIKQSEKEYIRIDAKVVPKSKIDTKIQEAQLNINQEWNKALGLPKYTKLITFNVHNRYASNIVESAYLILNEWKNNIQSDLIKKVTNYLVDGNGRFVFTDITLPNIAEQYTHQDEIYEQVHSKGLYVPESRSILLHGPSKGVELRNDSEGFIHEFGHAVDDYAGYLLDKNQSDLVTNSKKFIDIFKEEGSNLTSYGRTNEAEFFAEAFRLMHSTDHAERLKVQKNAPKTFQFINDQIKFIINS
Bead autofluor = flagged as autofluorescent in microsphere protease counterscreen. compound autofluorescence counterscreen, microsphere flow cytometry; hits give high values. fluorescence intensity (test concentration not listed). 360,000 tested, 3.1% active. AID 624483; in the data active = fluorescence intensity above about 16000; inconclusive = no clear call, values can overlap the other calls
BoNT-A LC inh2 = blocks Botulinum neurotoxin A light chain protease. multiplex microsphere protease substrate cleavage, flow cytometry. inhibition, % at 10 µM. 360,000 tested, 0.17% active. AID 588499; note: plate controls were buffer without enzyme for full effect and enzyme alone for no effect
MazF activator = MazEF (E. coli) toxin RNase activation | P0AE70 | FAM/BHQ RNA-DNA oligo cleavage fluorescence, 5 h | activation, % at 20 µM | 350,000 tested, 0.32% active | AID 504720; in the data active = activation above about 50%
Active calls of the source: *; ? = inconclusive; / = no result given. Rows were chosen to be rich in hits. Some 4% of all compounds tested hit in one or more screens of this group. Cut-off read from the data, not from the text of the source, unless noted: active = inhibition above about 30%; inconclusive = no clear call, values can overlap the other calls; inactive = below that.

SMILES | VHR inh abs | BoNT-F LC inh | Anthrax LF prot | Bead autofluor | BoNT-A LC inh2 | MazF activator
O=C(NC1CCCCC1)N(Cc1cc2cc3c(cc2[nH]c1=O)OCCO3)CC1CCCO1 (stereo not given) | 29 | 2 | -8 | 18971* | ? | -6
Nc1c(C(=O)NCc2cccnc2)sc(=S)n1-c1ccccc1 | -9 | ? | ? | ? | ? | -5
CC1CCN(C(=O)CSc2ccc(-c3ccc(F)cc3)nn2)CC1 | 27 | 1 | -1 | 23070* | 1 | -14
C1CCC2(CC1)C1=C(CCCC1)Nc1nnnn12 | 26 | -7 | -5 | 24281* | -4 | 0
O=C1c2cccnc2C(O)N1Cc1cccs1 (stereo not given) | 12 | -12 | -3 | 10043 | -1 | 6
CCOC(=O)C1CCCN(CCC(=O)Nc2cc(C)cc(C)c2)C1 (stereo not given) | 9 | 12 | 2 | 3873 | 1 | -1
O=C(Nc1cccc(-c2nnc(-c3ccco3)o2)c1)C(c1ccccc1)c1ccccc1 | 8 | -6 | -2 | 2730 | 0 | -4
COc1ccccc1-n1c(SCC(N)=O)nnc1-c1ccccc1 | 3 | -8 | -3 | 3413 | -1 | 0
Cc1ccc(C)c(NC(=S)NCCCN2CCOCC2)c1 | 30 | 9 | -2 | 3306 | 1 | 10
COc1ccc(-c2cc(-c3c(O)c(OC)c4occc4c3OC)[nH]n2)cc1OC | 19 | 13 | -3 | 6685 | 1 | 3
CC(=O)c1cccc(NC(=O)C2CCCN2S(=O)(=O)c2ccccc2C(F)(F)F)c1 (stereo not given) | / | 2 | -3 | 3191 | 0 | 4
O=C(CSc1nc2ccccc2c(=O)n1Cc1ccco1)Nc1cccc(O)c1 | -11 | 26 | -5 | 4523 | 2 | 59*
CC(C)COC(=O)n1ccc(C(=O)N2CCCCC2)n1 | 51* | -6 | 0 | 9267 | 0 | 10
Cc1cc(C)c(Cn2c(=O)[nH][nH]c2=O)cc1Cn1c(=O)[nH][nH]c1=O | / | -8 | -8 | 3778 | -1 | 12
CN(CC(=O)O)S(=O)(=O)c1ccc(F)cc1 | 0 | -9 | 0 | 10317 | 0 | -14
CCn1c(SCC(=O)N/N=C/c2ccc(OC)c(OC)c2)nc2ccccc21 | 3 | -2 | 0 | 22575* | 1 | 0
COc1ccc(F)cc1CN1CCN(CC(=O)Nc2ccccc2C(=O)NC2CC2)CC1 | / | -1 | 5 | 3841 | 1 | 6
CC(=O)c1cccc(OCC(=O)Nc2cc(Cl)ccc2-n2cncn2)c1 | / | -2 | -5 | 5972 | -1 | -5
Cc1ccc(C(C(=O)NC2CCCCC2)N2CCCC2)cc1 (stereo not given) | -22 | 36* | -2 | 3664 | 0 | 16
O=C(Nc1ncc(Cc2ccccc2)s1)c1cccs1 | -2 | -7 | 0 | 2819 | 0 | 6
O=C(CN1C(=O)NC2(CCCC2)C1=O)OCc1ccc(Cl)c(Cl)c1 | / | / | / | / | / | -15
CC1CC(C)CN(S(=O)(=O)N2CCCC(C(=O)NCCCN3CCCCC3C)C2)C1 (stereo not given) | 2 | 4 | 1 | 5870 | 0 | 6
CC(=O)NC(=O)NC1CSCC1OC(C)=O (stereo not given) | 12 | -4 | -2 | 23409* | ? | -6
COc1cc2[nH]c(=S)n(NC(=O)CC(C)C)c(=O)c2cc1OC | 0 | -3 | -4 | 24467* | ? | -4
OCCCCNCc1ccc(OCc2ccccc2)cc1 | 52* | -6 | -2 | 2254 | 0 | 10
SMILES | VHR inh abs | BoNT-F LC inh | Anthrax LF prot | Bead autofluor | BoNT-A LC inh2 | MazF activator
COc1ccccc1NC(=O)NNC(=O)CCN1CCOCC1 | 57* | -8 | -4 | 5588 | 0 | -3
Cc1ccc(S(=O)(=O)Nc2ncnc3sc(C)c(C)c23)cc1 | / | / | / | / | / | -1
CC1CCN(CC(=O)N2c3ccccc3CCc3ccccc32)CC1 | 13 | -1 | -6 | 16766* | -1 | 4
Cc1noc2ncnc(N3CCCCC3)c12 | 10 | 2 | 1 | 4687 | 0 | 4
COc1cc(C(=O)Nc2ccc(S(=O)(=O)NC(C)C)cc2)cc(OC)c1OC | 28 | 0 | -3 | 16279* | 0 | 6
CC(C)C(=O)NC(Nc1ccccc1F)C(Cl)(Cl)Cl (stereo not given) | 22 | 6 | 2 | 21522* | 4 | 5
O=C(CCC(=O)OCC(=O)c1ccccc1)Nc1cccc2cccnc12 | 20 | -11 | -3 | 9177 | -1 | 6
O=C(O)c1ccccc1C=NNc1ccc([N+](=O)[O-])cn1 | / | -2 | -3 | 2839 | 0 | 7
CNC(=O)c1cc2c(s1)CCCCCC2 | 0 | 5 | 1 | 10973 | 2 | 4
COc1cc(/C=C\C(=O)NCc2ccc3[nH]c(C)cc3c2)cc(OC)c1OC | -4 | 11 | 2 | 5749 | 2 | 7
CN1CCN(NC(=O)c2cc([N+](=O)[O-])cc([N+](=O)[O-])c2)CC1 | 17 | -2 | 1 | 18837* | 2 | 2
COc1ccc(N2CCN(C(=O)c3ccc(NS(=O)(=O)c4ccc(F)c(F)c4)cc3)CC2)cc1 | -2 | -6 | -1 | 17709* | -4 | -1
COc1cc(-c2noc(CCCC(=O)NCc3ccco3)n2)cc(OC)c1OC | 31 | 6 | 1 | 21043* | 4 | 3
CC1CCN(c2nc3ccccc3nc2C(C#N)C(=O)OC2CCCCC2)CC1 (stereo not given) | -1 | 16 | 7 | 10980 | 10 | -15
CCN(c1ccccc1)S(=O)(=O)c1ccc(OC)c(OC)c1 | 30 | -6 | -1 | 11560 | 0 | 4
O=C(OCc1ccccc1)C1CCCN1C(=O)c1cccs1 (stereo not given) | 16 | 0 | -1 | 3512 | 0 | 1
O=C(O)c1ccc(NS(=O)(=O)/C=C/c2ccccc2)cc1O | 0 | 4 | 1 | 21416* | 5 | 3
c1ccc(Cc2noc(CN3CCC(CN4CCOCC4)CC3)n2)cc1 | 39 | -2 | 3 | 3435 | -1 | 0
CCOC(=O)NC1(C(F)(F)F)C(=O)N(Cc2ccccn2)C2=C1C(=O)CC(C)(C)C2 (stereo not given) | 9 | -5 | -1 | 16536* | -1 | -9
NC(=O)CSc1nnc(-c2ccncc2)o1 | 33 | 1 | 0 | 2154 | 0 | 2
CC1(C)CC(=O)c2c(O)cc(O)cc2O1 | -4 | -3 | -5 | 22477* | 0 | 5
COc1ccc(-c2c(C)nn(-c3ccccc3)c2N)cc1 | 4 | 5 | -1 | 20023* | ? | -1
Cc1cc(C)c(C#N)c(Nc2ccccc2)n1 | 3 | -6 | 0 | 21778* | -4 | 1
CCOC(=O)c1nnn(CC(=O)Nc2cc(F)ccc2F)c1C(=O)OCC | 4 | 16 | -2 | 4557 | 1 | 1
CCn1cc(C(=O)N[C@@H](CCSC)C(=O)NCCCn2ccnc2)c(=O)c2cc3c(cc21)OCO3 | 10 | 3 | -2 | 6025 | -2 | 8
O=C1[C@H]2[C@@H](C(=O)N1c1cc(Cl)cc(Cl)c1)[C@]1(C(=O)Nc3ccccc31)N1CCC[C@@H]21 | 18 | -1 | -2 | 20946* | 0 | 1
CCOC(CCNC(=O)c1cn(C)c(=O)c2c1c1ccccc1n2C)OCC | / | 89* | 69* | 5221 | 7 | -6
